Results as given in PubChem BioAssay (NCI).
“And” between values parts separate entries of the source, which are not always exact repeats. Equal entries are not always repeated. The panel holds about 83,000 compounds, 20% with a hit somewhere; the sample as a whole holds those more often.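 Growth was measured after 48 h exposure to one concentration of compound in 96-well plates. Values under 10 count as active.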 Unmarked numbers belong to inactive results. The source made the active and inactive calls.

How the values were obtained:
Assay in all cases: NCI-60 one-dose screen, 48 h (100 = growth as untreated, 0 = no growth, -100 = all killed)
Details in all cases: 10 µM unless noted
NCI-H23 lung = tested on: NCI-H23 lung
NCI-H226 lung = tested on: NCI-H226 lung
NCI-H322M lung = tested on: NCI-H322M lung
HOP-62 NSCLC = tested on: HOP-62 NSCLC
NCI-H460 lung = tested on: NCI-H460 lung
HOP-92 NSCLC = tested on: HOP-92 NSCLC
NCI-H522 lung = tested on: NCI-H522 lung
A549/ATCC NSCLC = tested on: A549/ATCC NSCLC
786-0 renal = tested on: 786-0 renal
COLO 205 colon = tested on: COLO 205 colon
DU-145 prostate = tested on: DU-145 prostate
K-562 leukemia = tested on: K-562 leukemia
MALME-3M melanoma = tested on: MALME-3M melanoma
MDA-MB-231 breast = tested on: MDA-MB-231 breast
RXF 393 renal = tested on: RXF 393 renal
SF-268 CNS = tested on: SF-268 CNS
SF-295 CNS = tested on: SF-295 CNS
SF-539 CNS = tested on: SF-539 CNS
UACC-257 melanoma = tested on: UACC-257 melanoma
M14 melanoma = tested on: M14 melanoma

In the case of `CN(C)c1ccc(N=Nc2cccc3ccccc23)cc1`, the growth (NCI-H23 lung) is reported as 84.3%, the growth (NCI-H226 lung) is reported as 63.5% and the growth (NCI-H322M lung) is reported as 94.4%. The growth (HOP-62 NSCLC) was 85.7%, the growth (NCI-H460 lung) was 92.7% and the growth (HOP-92 NSCLC) was 74%. For the same compound, the growth (NCI-H522 lung) was 95%, the growth (A549/ATCC NSCLC) was 89.8% and the growth (786-0 renal) was 100%. For the same compound, the growth (COLO 205 colon) was 87.2%, the growth (DU-145 prostate) was 107% and the growth (K-562 leukemia) was 117%. For the same compound, the growth (MALME-3M melanoma) was 101%, the growth (MDA-MB-231 breast) was 80.1% and the growth (RXF 393 renal) was 98.9%. It also gave a growth (SF-268 CNS) of 95.1%, a growth (SF-295 CNS) of 91.5% and a growth (SF-539 CNS) of 97.1%. It also gave a growth (UACC-257 melanoma) of 96.3% and a growth (M14 melanoma) of 80.5%.

Work on `S=C(N/N=C/c1ccccn1)Nc1ccccn1` yielded a growth (NCI-H23 lung) of 23.8%, a growth (NCI-H226 lung) of 12.1% and a growth (NCI-H322M lung) of 22.4%. For the same compound, the growth (HOP-62 NSCLC) was 13.7%, the growth (NCI-H460 lung) was 2.59% (active) and the growth (HOP-92 NSCLC) was -2.58% (active). For the same compound, the growth (NCI-H522 lung) was -39.9% (active), the growth (A549/ATCC NSCLC) was 20.7% and the growth (786-0 renal) was 2.42% (active). The growth (COLO 205 colon) was 9.1% (active), the growth (DU-145 prostate) was 28.4% and the growth (K-562 leukemia) was 8.45% (active). The growth (MALME-3M melanoma) was 10.6%, the growth (MDA-MB-231 breast) was 42.4% and the growth (RXF 393 renal) was 2.43% (active). For the same compound, the growth (SF-268 CNS) was 32%, the growth (SF-295 CNS) was 27.1% and the growth (SF-539 CNS) was 14.1%. The growth (UACC-257 melanoma) was -14.9% (active) and the growth (M14 melanoma) was 0.168% (active).

`CC(=O)Nc1cccc2cc(O)ccc12` was tested, and the growth (NCI-H23 lung) was 99% and 101% and 103%, the growth (NCI-H226 lung) was 98.2% and 98.1% and 102% and the growth (NCI-H322M lung) was 110% and 116%. The growth (HOP-62 NSCLC) was 100% and 93.1% and 95.8%, the growth (NCI-H460 lung) was 114% and 103% and 105% and the growth (HOP-92 NSCLC) was 64.6% and 88.7% and 73.6%. The growth (NCI-H522 lung) was 101% and 109% and 84.1%, the growth (A549/ATCC NSCLC) was 118% and 111% and 98.6% and the growth (786-0 renal) was 109% and 104% and 98.9%. The growth (COLO 205 colon) was 106% and 110% and 104%, the growth (DU-145 prostate) was 118% and 110% and 111% and the growth (K-562 leukemia) was 108% and 113% and 99.7%. The growth (MALME-3M melanoma) was 101% and 127% and 98.3%, the growth (MDA-MB-231 breast) was 102% and 95.1% and 95.8% and the growth (RXF 393 renal) was 123% and 98% and 105%. The growth (SF-268 CNS) was 111% and 94.6% and 99.6%, the growth (SF-295 CNS) was 84.7% and 130% and 99% and the growth (SF-539 CNS) was 96.4% and 96.8% and 98.5%. For the same compound, the growth (UACC-257 melanoma) was 123% and 103% and 90.3% and the growth (M14 melanoma) was 91.7% and 98.2%.

`Cc1cc2nc(CS)[nH]c2cc1C` showed a growth (NCI-H23 lung) of 97.1%, a growth (NCI-H226 lung) of 93.1% and a growth (NCI-H322M lung) of 76.4%. It also gave a growth (HOP-62 NSCLC) of 92.7%, a growth (NCI-H460 lung) of 93% and a growth (HOP-92 NSCLC) of 88.9%. It also gave a growth (NCI-H522 lung) of 74.7%, a growth (A549/ATCC NSCLC) of 94.2% and a growth (786-0 renal) of 81.6%. The growth (COLO 205 colon) was 90.3%, the growth (DU-145 prostate) was 93.9% and the growth (K-562 leukemia) was 76.8%. For the same compound, the growth (MALME-3M melanoma) was 95.7%, the growth (MDA-MB-231 breast) was 99% and the growth (RXF 393 renal) was 76.9%. The growth (SF-268 CNS) was 103%, the growth (SF-295 CNS) was 102% and the growth (SF-539 CNS) was 94.6%. The growth (UACC-257 melanoma) was 101% and the growth (M14 melanoma) was 89.9%.

Compound `N#CSCc1ccc(CSC#N)c(Cl)c1` has a growth (NCI-H23 lung) of 85.1%, a growth (NCI-H226 lung) of 93.1% and a growth (NCI-H322M lung) of 106%. For the same compound, the growth (HOP-62 NSCLC) was 129%, the growth (NCI-H460 lung) was 75.5% and the growth (HOP-92 NSCLC) was 4.78% (active). For the same compound, the growth (NCI-H522 lung) was 15.7%, the growth (A549/ATCC NSCLC) was 75.8% and the growth (786-0 renal) was 73.2%. The growth (COLO 205 colon) was 45%, the growth (DU-145 prostate) was 42.5% and the growth (K-562 leukemia) was 33.8%. It also gave a growth (MALME-3M melanoma) of 54.3%, a growth (MDA-MB-231 breast) of 52.5% and a growth (RXF 393 renal) of 72.2%. For the same compound, the growth (SF-268 CNS) was 65.8%, the growth (SF-295 CNS) was 102% and the growth (SF-539 CNS) was 58.8%. The growth (UACC-257 melanoma) was 67.6% and the growth (M14 melanoma) was 50.7%.

In the case of `COc1ccccc1/C=C\C(=O)c1ccccc1`, the growth (NCI-H23 lung) is reported as 79.8%, the growth (NCI-H226 lung) is reported as 85.8% and the growth (NCI-H322M lung) is reported as 95%. For the same compound, the growth (HOP-62 NSCLC) was 85.9%, the growth (NCI-H460 lung) was 59.5% and the growth (HOP-92 NSCLC) was 16.3%. For the same compound, the growth (NCI-H522 lung) was 39.2%, the growth (A549/ATCC NSCLC) was 96.4% and the growth (786-0 renal) was 81.9%. For the same compound, the growth (COLO 205 colon) was 111%, the growth (DU-145 prostate) was 94.7% and the growth (K-562 leukemia) was 13%. The growth (MALME-3M melanoma) was 78.9%, the growth (MDA-MB-231 breast) was 84.8% and the growth (RXF 393 renal) was 85.5%. The growth (SF-268 CNS) was 96.1%, the growth (SF-295 CNS) was 94.2% and the growth (SF-539 CNS) was 92.4%. For the same compound, the growth (UACC-257 melanoma) was 82.2% and the growth (M14 melanoma) was 78.5%.
